TEAD-YAP inh – TEAD-YAP interaction inhibition; HEK-TIYL cells, TEAD-Gal4/YAP UAS-luciferase luminescence; inhibition, % at 9.12 µM; 1.4% of 640,000 active; in the data active = inhibition above about 32%;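 note: 0% = median of test compound wells and 100% = reference inhibitor wells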
FBW7 act – human FBW7 E3 ligase activation, primary screen; AlphaScreen FBW7–phospho-cyclin E peptide binding, activator screen; 0.13% of 650,000 active; AID 1259310; normalized activity (activation), % at 26.1 µM; Q969H0; in the data active = normalized activity above about 1.9%;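 note: purified mutant Fbw7 with reduced substrate affinity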
MITF inh – human MITF inhibition, primary screen. 0.91% of 650,000 active. AlphaScreen MITF homodimerization, bead proximity signal. inhibition, % at 2.6 µM. O75030; in the data active = inhibition above about 50%;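 note: 0% = vehicle wells with protein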
GPR151 ag – activators of human GPR151; Q8TDV0; PathHunter beta-arrestin GPR151 cells, luminescence; activation, % at 11.2 µM; 1% of 650,000 active; AID 1508602; in the data active = activation above about 4.9%;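 note: 0% = median of compound wells and 100% = cells with positive control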
Target sequence (Q8TDV0 whole entry, looked up): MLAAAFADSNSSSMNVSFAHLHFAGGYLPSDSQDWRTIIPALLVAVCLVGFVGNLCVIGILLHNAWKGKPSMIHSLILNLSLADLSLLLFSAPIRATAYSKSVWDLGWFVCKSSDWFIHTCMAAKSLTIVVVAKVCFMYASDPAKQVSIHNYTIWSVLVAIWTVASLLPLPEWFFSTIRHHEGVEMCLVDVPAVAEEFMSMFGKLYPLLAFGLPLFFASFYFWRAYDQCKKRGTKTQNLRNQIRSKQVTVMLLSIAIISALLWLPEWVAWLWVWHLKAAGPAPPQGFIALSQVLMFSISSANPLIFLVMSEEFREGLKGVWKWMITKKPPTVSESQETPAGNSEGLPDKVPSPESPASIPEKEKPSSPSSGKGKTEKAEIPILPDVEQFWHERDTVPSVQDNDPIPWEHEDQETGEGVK
GPR151 confirm – confirmation of human GPR151 activators | AID 1508609 | shares compounds with GPR151 ag | GPR151 PathHunter beta-arrestin cells, luminescence, 90 min; % of EA-reagent control over plate median | 6,700 tested, under 10 active | activation, % at 11.2 µM;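 active = mean percent activation across replicates above the confirmation screen cutoff of 4.91%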
GPR119 ag – counter-screen for GPR151 activators: effect on human GPR119. activation, % at 11.2 µM. GPR119 PathHunter beta-arrestin cells, luminescence, 90 min; 0 = compound-well median, 100 = enzyme-acceptor control. shares compounds with GPR151 ag. 0.3% of 6,700 active;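 active = mean percent activation in the counterscreen above 29.09%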;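 note: counterscreen on off-target GPR119 to flag nonselective hits from the GPR151 activator screen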
* marks the source's active call; other numbers are inactive results; x = no result given. In the library only some 3.5% were active in any assay of this set; here they are far more common.

SMILES | TEAD-YAP inh | FBW7 act | MITF inh | GPR151 ag | GPR151 confirm | GPR119 ag
Cc1nc(C)n(-c2ccc(Nc3cc(-c4nn(-c5ccc(N(C)C)cc5)cc4-c4ccccc4)ccn3)cc2)n1 | -13 | 0 | 2 | 1 | x | x
CCCCNC(=O)Cc1cn(C)c2ccccc12 | -26 | 0 | 3 | 5.1* | 1 | 7
OCc1ccc(-c2cnn3c(NCc4ccc(F)cc4)ccnc23)cc1 | -22 | 0 | -15 | -1 | x | x
CCN(CC)C(=O)CN(c1cccc(OC)c1)S(C)(=O)=O | 2 | 0 | -1 | 12* | 1 | -6
CCOC(=O)CSc1nc2c(sc(=S)n2Cc2ccccc2)c(=O)n1-c1cccc(Cl)c1 | 10 | 0 | 3 | 0 | x | x
O=C1NCC(O)=C1C=Nc1ccc(O)cc1 | 5 | 0 | 15 | 0 | x | x
O=C1CCCN1CCCNc1nc2ccccc2n2nnnc12 | 2 | 0 | -7 | 5.9* | 0 | -8
Cc1cnc(NCc2ccc3c(c2)OCO3)nc1NCCCN1CCCC1=O | -5 | 1 | 6 | 5.6* | 1 | 2
O=S(=O)(Nc1ccccc1)c1ccc(NS(=O)(=O)c2c(F)cccc2F)cc1 | -3 | 0 | 8 | 5.2* | 0 | 3
CCOC(=O)c1cc2occc2n1CC(=O)N1CCCC1 | -3 | 0 | -4 | 7.4* | 1 | 1
CCCc1ccc(-c2ccc(C(=O)Nc3ccc(C)cc3)cc2)nc1 | -3 | 0 | 13 | 7.1* | 0 | -10
CSc1ccccc1C(=O)Nc1ccc2c(c1)CC(=O)N2 | 6 | 0 | 6 | 5.3* | 0 | -3
O=C1CCCN1CCCNc1nc2ccccc2c2nc(-c3cccnc3)nn12 | 20 | 0 | 10 | 6.3* | 1 | 15
CC(=O)Nc1cnn(-c2ccc(C(=O)N(C)Cc3ccc(Oc4ccccc4)cc3)cc2)c1 | 11 | 0 | 6 | 8.4* | 1 | 28
CCOC(=O)C1=C(C)NC2=C(C(=O)CC(c3ccc(OC)c(OC)c3)C2)C1c1cccc([N+](=O)[O-])c1 (stereo unspecified) | 5 | 0 | -1 | -1 | x | x
O=C1N(Cc2cccc(C(F)(F)F)c2)CCN1c1ccc2c(c1)OCO2 | -2 | 0 | -12 | 0 | x | x
O=C1c2ccc([N+](=O)[O-])cc2C(=O)N1c1ccc(Cl)c(Cl)c1 | 9 | 0 | 7 | 6.9* | 1 | 7
COC(=O)c1cccn2cc(-c3ccc(F)cc3)nc12 | -10 | 0 | 1 | 4.9* | -1 | -6
CCN(CC)CCN1C(=O)c2ccccc2NC1c1ccc2c(c1)OCO2 (stereo unspecified) | 3 | 0 | 8 | 5.3* | 0 | 11
O=C(c1ccccc1)N1CCN(CC2CC=CCC2)CC1 (stereo unspecified) | -4 | 0 | 41 | -1 | x | x
CCOCCOC(=O)C1=C(C)NC2=C(C(=O)CC(c3ccc(Cl)cc3)C2)C1c1ccc(O)cc1 (stereo unspecified) | 6 | 0 | 17 | -1 | x | x
Cn1cc(CN2CCCC(CNS(=O)(=O)c3cccc4cccnc34)C2)cn1 (stereo unspecified) | 1 | 0 | 5 | 8.1* | 0 | 1
CN(C)c1cccc(Nc2nc(Nc3ccc(N4CCOCC4)cc3)c3ncn(-c4ccsc4)c3n2)c1 | 9 | 0 | 5 | 0 | x | x
COc1cc(Br)cc2c1OC(c1ccc3c(c1)OCO3)C([N+](=O)[O-])=C2 (stereo unspecified) | -22 | 0 | 10 | -1 | x | x
CCOC(=O)C1(Cc2ccccc2C(F)(F)F)CCN(C(=O)Cc2nonc2C)CC1 | -41 | 0 | 2 | 0 | x | x
SMILES | TEAD-YAP inh | FBW7 act | MITF inh | GPR151 ag | GPR151 confirm | GPR119 ag
COc1cc2c(cc1OC)CN(Cc1cc(OC)c3c(c1)OCO3)CC2 | 2 | 0 | 24 | 0 | x | x
N#Cc1ccc(OCC(=O)OCC(=O)Nc2ncc(Cl)cc2Cl)cc1 | 0 | 0 | -4 | 5.6* | 0 | -8
Cc1cc(-c2cnc(C)nc2C2CCCN(Cc3ccncc3)C2)on1 (stereo unspecified) | -13 | 0 | 36 | 0 | x | x
CC1=C(C(=O)OCc2ccccc2)C(c2cn(-c3ccccc3)nc2-c2ccc(C)cc2)C(C(=O)OCc2ccccc2)=C(C)N1 | -9 | 0 | 12 | 1 | x | x
Cc1cc(=O)oc2cc(OC(C)C(=O)Nc3ccccc3)ccc12 (stereo unspecified) | 7 | 0 | -9 | 5.3* | 0 | -6
CC(C)c1nnc(-c2cc3ccccc3n2Cc2ccccc2)o1 | -6 | 0 | -11 | 5.6* | -1 | -13
